Screening data: PubChem BioAssay, several laboratories
Shown are actives, neighbours in structure and some others; about 2.9% of the full set was active somewhere.
Bim-Mcl-1 – disrupts Bim peptide binding to human Mcl-1 | Q07820 | Bead-based flow cytometry, Bim peptide-Mcl-1 binding | inhibition, % at 10 µM | 0.1% of 190,000 active | AID 1009; in the data active = inhibition above about 40%;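 note: 0% = no compound tracer wells and 100% = peptide blocker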
Target sequence (Q07820 whole entry, looked up): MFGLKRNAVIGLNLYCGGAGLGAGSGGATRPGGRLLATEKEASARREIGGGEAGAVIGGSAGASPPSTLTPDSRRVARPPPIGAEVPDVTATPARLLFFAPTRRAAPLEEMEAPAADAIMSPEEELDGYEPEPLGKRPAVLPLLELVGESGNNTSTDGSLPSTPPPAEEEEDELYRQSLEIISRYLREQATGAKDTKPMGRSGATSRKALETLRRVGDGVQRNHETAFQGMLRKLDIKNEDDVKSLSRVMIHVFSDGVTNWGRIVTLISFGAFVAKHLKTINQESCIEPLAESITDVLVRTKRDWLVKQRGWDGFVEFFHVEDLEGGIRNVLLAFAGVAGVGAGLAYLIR
Hck-Nef inh – blocks Nef-activated human Hck kinase | P08631 | Recombinant Hck-YEEI plus Nef, Z-Lyte FRET kinase assay | inhibition, % at 20 µM | 0.68% of 220,000 active;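 active = Hck-Nef kinase inhibition above about 50%, limit read from the data; inactive = inhibition below that limit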;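 note: 0% = DMSO with Hck plus Nef and 100% = Hck alone without Nef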
Mcl1 Bid PPI – Mcl-1/Bid interaction inhibition. inhibition, % at 21.7 µM. Q07820. TR-FRET Mcl-1/Bid-Dy647 peptide binding, 1536-well. AID 1021. 0.97% of 220,000 active;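 active = compounds that cut the binding signal by more than half at the single screening dose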;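 note: His-tagged Mcl-1 with europium anti-His antibody binding Bid BH3 peptide; 0% = Mcl-1 plus peptide wells and 100% = peptide-only wells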
Mcl1-Noxa inh – disrupts binding of human Mcl-1 to Noxa peptide; AID 1022; TR-FRET Mcl-1/Noxa peptide binding, 2 h; 1.5% of 220,000 active; inhibition, % at 21.7 µM;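 active = compounds that cut the protein-peptide binding signal by more than 50% relative to plate controls in a single-dose test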;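 note: His-tagged Mcl-1 with rhodamine Noxa BH3 peptide and terbium anti-His antibody; 0% = Mcl-1 plus Noxa peptide wells and 100% = peptide-only wells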
14-3-3 Bad PPI – disrupts binding of bovine 14-3-3 zeta to phospho-Bad peptide. inhibition, % at 21.7 µM. 0.71% of 220,000 active. AID 781. P63103. TR-FRET 14-3-3zeta/Dy647-pBad peptide displacement, 1 h;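 active = inhibition above about 70%, limit read from the data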;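 note: 0% = full 14-3-3 plus peptide FRET controls and 100% = background without 14-3-3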
Target sequence (P63103 whole entry, looked up): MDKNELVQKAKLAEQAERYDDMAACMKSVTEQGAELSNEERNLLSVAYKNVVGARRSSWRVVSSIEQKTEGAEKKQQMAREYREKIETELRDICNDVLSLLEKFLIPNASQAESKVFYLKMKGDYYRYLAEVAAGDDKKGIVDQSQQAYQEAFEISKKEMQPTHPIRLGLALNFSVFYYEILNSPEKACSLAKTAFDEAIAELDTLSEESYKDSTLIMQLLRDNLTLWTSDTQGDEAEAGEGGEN
Pf gametocyte – kills late stage P. falciparum gametocytes | 0.065% of 150,000 active | P. falciparum stage V gametocytes, ATP luminescence, 24 h | inhibition, % at 10.9 µM;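 active = inhibition above the mean plus 3 SD of compounds within the control limits, set per campaign, cut at about 38% in these data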;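 note: 0% = DMSO wells and 100% = medium only without gametocytes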
Hck-Nef confirm – Hck-Nef kinase inhibition, confirmation. 28% of 1,300 active. calls only at 10 µM. Recombinant Hck-YEEI:Nef, Z-Lyte FRET kinase assay. shares compounds with Hck-Nef inh;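 active = average inhibition of at least 50%, with Z-scores no higher than 3 in both the phospho-tyrosine peptide and fluorescence counterscreens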
* = called active by the depositor; [ ] = remark or other dose.

What do the screens show for `Cc1c(O)ccc2c3c(c(=O)oc12)CCCC3`?
Bim-Mcl-1: -3; Hck-Nef inh: 46; Mcl1 Bid PPI: -18; Mcl1-Noxa inh: 8; 14-3-3 Bad PPI: -9

Results for O=C(/C=C/c1ccco1)Nc1ccccc1C(=O)O ?
Bim-Mcl-1: 2; Hck-Nef inh: 55*; Mcl1 Bid PPI: -56; Mcl1-Noxa inh: 52*; 14-3-3 Bad PPI: 34; Pf gametocyte: -18; Hck-Nef confirm: inactive

Results for CCOC(=O)C1CCCN(Cc2c(Cl)cccc2Cl)C1 (centres undefined) ?
Bim-Mcl-1: -3; Hck-Nef inh: 1; Mcl1 Bid PPI: 23; Mcl1-Noxa inh: 28; 14-3-3 Bad PPI: 41

Results for CC1=C/C(=N\Nc2ccccc2[N+](=O)[O-])CC(C)(C)C1 ?
Bim-Mcl-1: -1; Hck-Nef inh: -1; Mcl1 Bid PPI: -6; Mcl1-Noxa inh: 6; 14-3-3 Bad PPI: -7; Pf gametocyte: -13

What do the screens show for `COc1cccc(/C=C/C(=O)OCC(=O)Nc2cccc(S(=O)(=O)N(C)C)c2)c1`?
Bim-Mcl-1: 0; Hck-Nef inh: -16; Mcl1 Bid PPI: -30; Mcl1-Noxa inh: 17; 14-3-3 Bad PPI: 95*; Pf gametocyte: -4

Results for O=C1N=c2ccccc2=C1c1sc(Nc2ccc(O)cc2)nc1O ?
Bim-Mcl-1: 1; Hck-Nef inh: 87*; Mcl1 Bid PPI: 50; Mcl1-Noxa inh: 83*; 14-3-3 Bad PPI: 83*; Pf gametocyte: -9; Hck-Nef confirm: active

Results for COc1ccc(/C=N/Nc2cn[nH]c(=O)c2Cl)cc1 ?
Bim-Mcl-1: 8; Hck-Nef inh: 72*; Mcl1 Bid PPI: -28; Mcl1-Noxa inh: 4; 14-3-3 Bad PPI: -8; Pf gametocyte: -25; Hck-Nef confirm: active

What do the screens show for `CCOC(=O)Cc1csc(NC(=O)COc2ccc(C)c(C)c2)n1`?
Bim-Mcl-1: -4; Hck-Nef inh: 53*; Mcl1 Bid PPI: 7; Mcl1-Noxa inh: 13; 14-3-3 Bad PPI: -20; Pf gametocyte: -11; Hck-Nef confirm: inactive

How did COc1cccc(NC(=O)NCCCN2CCN(c3ccc(F)cc3)CC2)c1 do in these assays?
Bim-Mcl-1: 0; Hck-Nef inh: 0; Mcl1 Bid PPI: -40; Mcl1-Noxa inh: 50; 14-3-3 Bad PPI: -5; Pf gametocyte: -31

How did O=C(Cn1c(=O)oc2cc(S(=O)(=O)N3CCCC3)ccc21)Nc1ccccc1Br do in these assays?
Hck-Nef inh: 20; Mcl1 Bid PPI: -91; Mcl1-Noxa inh: -3; 14-3-3 Bad PPI: -1

How did CN(CCOc1ccccc1)C(=O)c1ccc(OC2CCN(C(=O)C3CC3)CC2)cc1 do in these assays?
Bim-Mcl-1: 0; Hck-Nef inh: 5; Mcl1 Bid PPI: 2; Mcl1-Noxa inh: 4; 14-3-3 Bad PPI: -1; Pf gametocyte: -10

How did NC(=O)c1nn(-c2ccc(Oc3ccccc3)cc2)c(=O)cc1O do in these assays?
Bim-Mcl-1: 0; Hck-Nef inh: 82*; Mcl1 Bid PPI: -33; Mcl1-Noxa inh: 13; 14-3-3 Bad PPI: -16; Pf gametocyte: -4; Hck-Nef confirm: active

What do the screens show for `COc1ccc(CNc2nc(SCC(=O)NCc3ccco3)nc3ccccc23)cc1`?
Bim-Mcl-1: -2; Hck-Nef inh: 0; Mcl1 Bid PPI: -38; Mcl1-Noxa inh: 11; 14-3-3 Bad PPI: -6

How did CCN(CC)c1cc(NCCO)c([N+](=O)[O-])c2nonc12 do in these assays?
Bim-Mcl-1: 1; Hck-Nef inh: 56*; Mcl1 Bid PPI: -31; Mcl1-Noxa inh: -4; 14-3-3 Bad PPI: -6; Pf gametocyte: -26; Hck-Nef confirm: inactive

How did S=c1[nH]nc(-c2cc(-c3ccccc3)n[nH]2)n1/N=C/c1c(Cl)cccc1Cl do in these assays?
Hck-Nef inh: 72*; Mcl1 Bid PPI: 12; Mcl1-Noxa inh: 23; 14-3-3 Bad PPI: 66; Pf gametocyte: 7; Hck-Nef confirm: active

Results for [O-]/C(=C(\C(=S)Nc1ccc(SC(F)F)cc1)[n+]1ccccc1)c1ccc(Cl)cc1Cl ?
Bim-Mcl-1: 0; Hck-Nef inh: 23; Mcl1 Bid PPI: -44; Mcl1-Noxa inh: -18; 14-3-3 Bad PPI: -33; Pf gametocyte: 3

What do the screens show for `CC1(C)CC2c3cccc(C(=O)O)c3C(=O)N2c2c1ccc1ccccc21` (centres undefined)?
Bim-Mcl-1: -1; Hck-Nef inh: 3; Mcl1 Bid PPI: -23; Mcl1-Noxa inh: 17; 14-3-3 Bad PPI: 11; Pf gametocyte: -11

How did CCOC(=O)C(C)/C(C)=N/NC(=O)CCC(=O)Nc1cc(C)ccc1C (centres undefined) do in these assays?
Bim-Mcl-1: -2; Hck-Nef inh: 19; Mcl1 Bid PPI: -33; Mcl1-Noxa inh: 6; 14-3-3 Bad PPI: -25; Pf gametocyte: 20

Results for COc1ccc(-c2csc(NC(=O)c3ccccc3NS(=O)(=O)c3ccc(F)c(F)c3)n2)cc1 ?
Bim-Mcl-1: 1; Hck-Nef inh: 80*; Mcl1 Bid PPI: 4; Mcl1-Noxa inh: 34; 14-3-3 Bad PPI: 2; Pf gametocyte: 13; Hck-Nef confirm: active

How did CCn1c(CN2CCN(CCO)CC2)nc2ccccc21 do in these assays?
Bim-Mcl-1: 0; Hck-Nef inh: -10; Mcl1 Bid PPI: -10; Mcl1-Noxa inh: -5; 14-3-3 Bad PPI: -4

What do the screens show for `O=C(Nc1cccc(S(=O)(=O)NC2=NCCCCC2)c1)c1cc(-c2ccco2)nc2ccccc12`?
Hck-Nef inh: 93*; Mcl1 Bid PPI: 12; Mcl1-Noxa inh: 97*; 14-3-3 Bad PPI: 41; Pf gametocyte: -6; Hck-Nef confirm: active

How did CCOC(=O)c1c(NC(=O)/C=C/C(=O)O)sc(C)c1-c1ccc(F)cc1 do in these assays?
Bim-Mcl-1: -3; Hck-Nef inh: 51*; Mcl1 Bid PPI: -50; Mcl1-Noxa inh: 19; 14-3-3 Bad PPI: 3; Pf gametocyte: -3; Hck-Nef confirm: active

What do the screens show for `Cc1nn(Cc2ccccc2)c(C)c1C(=O)Nc1ccc(N2CCOCC2)cc1`?
Bim-Mcl-1: -1; Hck-Nef inh: 3; Mcl1 Bid PPI: -95; Mcl1-Noxa inh: 6; 14-3-3 Bad PPI: -8; Pf gametocyte: 8

How did CCOC(=O)C1=C(c2ccccc2)NC(=O)NC1c1ccc(O)c(Cl)c1 (centres undefined) do in these assays?
Pf gametocyte: 10

What do the screens show for `CCOC(=O)C(C)On1c(-c2ccccc2)nc2ccc([N+](=O)[O-])cc21` (centres undefined)?
Bim-Mcl-1: 0; Hck-Nef inh: 3; Mcl1 Bid PPI: 31; Mcl1-Noxa inh: 15; 14-3-3 Bad PPI: 2

How did CCOC(=O)c1[nH]c2ccccc2c1NC(=S)Nc1cc(C)ccc1C do in these assays?
Bim-Mcl-1: -4; Hck-Nef inh: 57*; Mcl1 Bid PPI: -30; Mcl1-Noxa inh: -21; 14-3-3 Bad PPI: -9; Hck-Nef confirm: inactive

What do the screens show for `CCOCC(=O)N1CCN(c2ccc(F)cc2)CC1`?
Bim-Mcl-1: 0; Hck-Nef inh: 0; Mcl1 Bid PPI: -20; Mcl1-Noxa inh: 11; 14-3-3 Bad PPI: -5; Pf gametocyte: 14

What do the screens show for `Cc1ccc(S(=O)(=O)NCC2CCC(C(=O)O)CC2)cc1` (centres undefined)?
Bim-Mcl-1: 1; Hck-Nef inh: -2; Mcl1 Bid PPI: -6; Mcl1-Noxa inh: -1; 14-3-3 Bad PPI: 7

How did CCOc1ccc(-n2c(N)c(C(=O)NCc3ccco3)c3nc4ccccc4nc32)cc1 do in these assays?
Bim-Mcl-1: 2; Hck-Nef inh: 53*; Mcl1 Bid PPI: -3; 14-3-3 Bad PPI: -5; Hck-Nef confirm: inactive
